Screening data from PubChem BioAssay.
MITF TRPM1 inh = reduces MITF-dependent TRPM1 promoter luciferase signal. 0.83% of 330,000 active. inhibition, % at 12.5 µM. SK-MEL-5 TRPM1 promoter luciferase, 24 h;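 active = mean inhibition across replicates of 60% or more, whatever share of single replicates reaches that level; inconclusive = some that reach 60%, reason not given; inactive = mean inhibition across replicates below 60%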
HIF-2a inh = blocks HIF-2a reporter activity. inhibition, % at 18.8 µM. 786-0 RCC cells HIF-2a reporter, luciferase luminescence, overnight. 0.72% of 360,000 active. AID 624352;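 active = inhibition of the luminescence signal of 40% or more relative to plate controls, in a single-dose primary screen at 18.75 µM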
Shn3 inh set2 = reduces Shn3 3'UTR luciferase signal in osteoblasts; Clone20 osteoblast Shn3 3'UTR firefly luciferase, 24 h; inhibition, % at 12.5 µM; 0.52% of 360,000 active; AID 588674;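 active = mean inhibition of at least 75% with every replicate also reaching 75%; inconclusive = mean inhibition at least 75% but some replicate below; inactive = mean inhibition below 75%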;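 also: 0% = median of neutral control wells and 100% = pilot-screen positive control compound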
KKLEB tox = CF airway cell cytotoxicity counter-screen. KKLEB CF airway cells viability, ATPlite luminescence, overnight; stronger effect = lower value; cells stimulated with P. aeruginosa culture filtrate. activity change (cytotoxicity), % at 5 µM. 0.36% of 360,000 active;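 active = corrected activity change at or below -50% at 5 µM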
Peg3 promoter = inhibitors of Peg3 promoter. inhibition, % at 20 µM. 1.7% of 360,000 active. HeLa PEG-Prom luciferase reporter, luminescence, overnight;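 active = inhibition of at least 50% at 20 µM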
CF NFkB block = cystic fibrosis NF-kB activation inhibition; KKLEB NF-kB-GFP reporter, PAF-induced, GFP fluorescence overnight; inhibition, % at 5 µM; 0.86% of 360,000 active;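 active = at least 50% inhibition at 5 µM, scaled per plate between neutral and stimulator controls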;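 also: PAF is a Pseudomonas aeruginosa culture filtrate used as stimulus; plate controls were PAF-stimulated DMSO wells for no effect and unstimulated DMSO wells for full effect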
Mdm2 MdmX conf = confirmation of inhibitors of human Mdm2/MdmX interaction, set 2 | shares compounds with HIF-2a inh | SaOS-2 split-luciferase Mdm2/MdmX complementation, luminescence | inhibition, % at 8 µM | 99% of 740 active | AID 504601;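 active = mean inhibition of the luminescence signal across two replicates at or above 26 percent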
Target sequence (O15151 whole entry, looked up): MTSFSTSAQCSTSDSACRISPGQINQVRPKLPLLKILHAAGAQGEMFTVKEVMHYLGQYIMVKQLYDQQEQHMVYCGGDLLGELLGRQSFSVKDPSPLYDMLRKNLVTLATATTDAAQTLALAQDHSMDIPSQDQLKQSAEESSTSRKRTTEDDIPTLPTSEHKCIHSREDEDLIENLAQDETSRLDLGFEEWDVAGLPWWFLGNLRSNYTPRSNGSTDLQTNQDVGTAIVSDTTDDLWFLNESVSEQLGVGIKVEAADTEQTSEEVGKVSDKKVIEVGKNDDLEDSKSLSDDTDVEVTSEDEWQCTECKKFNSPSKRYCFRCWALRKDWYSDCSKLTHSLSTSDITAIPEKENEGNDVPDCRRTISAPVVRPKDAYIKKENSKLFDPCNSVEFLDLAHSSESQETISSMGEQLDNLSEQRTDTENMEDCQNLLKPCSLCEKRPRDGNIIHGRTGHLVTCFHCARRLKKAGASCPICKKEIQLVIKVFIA
Target sequence (Q00987 whole entry, looked up): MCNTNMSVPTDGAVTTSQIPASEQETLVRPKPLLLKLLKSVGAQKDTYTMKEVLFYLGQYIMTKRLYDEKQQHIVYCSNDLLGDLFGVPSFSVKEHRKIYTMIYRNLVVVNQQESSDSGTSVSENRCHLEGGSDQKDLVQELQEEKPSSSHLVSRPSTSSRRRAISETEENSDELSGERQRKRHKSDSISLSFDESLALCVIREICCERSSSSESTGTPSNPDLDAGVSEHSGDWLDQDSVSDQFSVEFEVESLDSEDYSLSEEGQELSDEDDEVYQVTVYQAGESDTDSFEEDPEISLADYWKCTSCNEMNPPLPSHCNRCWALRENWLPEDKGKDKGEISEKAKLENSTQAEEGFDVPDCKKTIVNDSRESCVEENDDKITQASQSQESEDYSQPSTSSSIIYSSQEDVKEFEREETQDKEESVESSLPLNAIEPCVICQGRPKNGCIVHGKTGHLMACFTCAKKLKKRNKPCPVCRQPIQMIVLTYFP
HIF-2a inh conf = HIF-2a inhibition, single concentration confirmation; shares compounds with HIF-2a inh; 786-0 RCC cells, HIF-2a luciferase reporter luminescence, overnight; inhibition, % at 18.8 µM; 56% of 1,800 active; AID 651580;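 active = mean inhibition across four replicates of at least 40 percent at the single tested concentration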
HIF-1a counter = counter-screen for HIF-2a inhibitors: HIF-1a inhibition in MiaPaCa-2 cells. shares compounds with HIF-2a inh. 72% of 1,800 active. inhibition, % at 18.8 µM. MiaPaCa-2 HIF-1a luciferase reporter, desferoxamine, overnight;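 active = mean inhibition of the reporter signal across four replicates at the single tested dose of 50% or more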
The depositor's hits bear a star; ? = inconclusive; / = no result given. The list is not random: actives were taken first. Their share in the collection is about 2.8%.

SMILES | MITF TRPM1 inh | HIF-2a inh | Shn3 inh set2 | KKLEB tox | Peg3 promoter | CF NFkB block | Mdm2 MdmX conf | HIF-2a inh conf | HIF-1a counter
CCC(C)(C)c1ccc(OCCCC[n+]2ccccc2)c(C(C)(C)CC)c1 | 100* | 25 | 81 | -50* | 93* | 62* | 103* | / | /
N=c1nc(SCCC(=O)O)ss1 | 17 | 69* | 36 | 1 | 6 | -8 | / | 73* | 46
Cc1ccc(C(=O)NC(=S)Nc2ccc(-c3cc4ccccc4oc3=O)cc2)c(C)c1 | 39 | 81* | 48 | 1 | 48 | 13 | / | 76* | 56*
CCc1cc(SC#N)cc(C)c1N | 12 | 63* | -6 | -7 | 13 | -29 | / | -14 | -26
c1ccc(CCN(Cc2ccccc2)C2CCN(C3CCCC3)CC2)cc1 | -19 | 6 | 12 | -2 | 3 | -32 | / | / | /
O=C1OCCC1Sc1nc2ccccc2c(=O)n1Cc1ccccc1 (stereo not drawn) | 16 | 16 | -8 | 4 | -8 | -1 | / | / | /
Cc1ccc2c(c1)c1ccc3c(c1n2C)C(=O)C=CC3=O | 93* | 79* | 95* | -3 | 107* | -2 | 102* | / | /
CCOC(=O)CCNCc1ccc(F)cc1 | -1 | 16 | -11 | 12 | -20 | -22 | / | / | /
CC1(C)OC(=O)C=C[C@]2(C)[C@H]3CC[C@@]4(C)[C@H](c5ccoc5)OC(=O)[C@H]5O[C@]54[C@]3(C)C(=O)C[C@@H]12 | 10 | 11 | -2 | 9 | 2 | -13 | / | / | /
c1ccc2c(c1)[nH]c1c3ccccc3sc21 | -22 | -286 | -20 | -2 | -200 | 1 | / | / | /
CCCOc1ccccc1/C=C1/C(=O)ON=C1C | 49 | 22 | 20 | 3 | 23 | -23 | / | / | /
COC1(OC)C(/C=C/c2ccc(C)cc2)C(C#N)(C#N)C1(OC)OC (stereo not drawn) | 28 | 43* | ? | -11 | 22 | 19 | / | 7 | 65*
O=C(Nc1ccc(NC(=O)c2ccco2)nc1)c1ccco1 | 5 | -36 | -5 | 9 | -29 | -10 | / | / | /
Cc1ccoc1C(=O)Nc1ccc(CC(=O)O)cc1 | 58 | 88* | 39 | -5 | -23 | 6 | / | 94* | 51*
Cc1ccc(-c2nc(NC(=O)c3nn(C)cc3[N+](=O)[O-])sc2C)cc1C | 79* | 66* | 93* | -38 | 109* | 23 | 100* | 1 | 105*
CN(C)c1ncnc2c1ccn2C1OC(CO)C(O)C1O (stereo not drawn) | 4 | 44* | 88* | -63* | 8 | 36 | / | 34 | 27
CCOc1ccc(N=C(NN)c2ccc3ccccc3n2)cc1 | 14 | 49* | 33 | -5 | 3 | 8 | / | 45* | 66*
COc1cccc(N(C(=O)CCl)C(C(=O)NCCc2ccccc2)c2cccs2)c1 (stereo not drawn) | 88* | 93* | 37 | -90* | 109* | 94* | / | 98* | 107*
O=c1cc(C(Cl)(Cl)Cl)oc2c1ccc1ccccc12 | 69* | 35 | 75 | 8 | 106* | 6 | 103* | / | /
CCOC(=O)CC(S(=O)(=O)c1ccccc1)S(=O)(=O)c1ccccc1 | / | 76* | 33 | -90* | 100* | 87* | / | 11 | 1
CCC(=O)Nc1cccc(C(=O)c2ccc(C)c(C)c2)c1 | -11 | 45* | 13 | -7 | -20 | -3 | / | 65* | 15
Cc1cc(C(=O)CN2C(=O)NC(C)(c3ccccc3)C2=O)c(C)n1CC1CCCO1 (stereo not drawn) | -2 | -3 | -5 | 6 | -8 | 16 | / | / | /
C[C@H](CO)N1C[C@H](C)[C@@H](CN(C)C(=O)c2ccc3ccn(C)c3c2)OCc2cn(nn2)CCCC1=O | / | 4 | -5 | 3 | 5 | -1 | / | / | /
CN(C(=O)CSc1cc(C(=O)c2nccn2C)c2ccccc2n1)c1ccccc1 | 17 | 50* | / | -6 | 50 | 23 | / | 29 | 52*
CCCNC(=O)c1ccc2c(=O)c(O)c(-c3ccc(C)cc3)[nH]c2c1 | 40 | 32 | -78 | -6 | 27 | 22 | / | / | /
SMILES | MITF TRPM1 inh | HIF-2a inh | Shn3 inh set2 | KKLEB tox | Peg3 promoter | CF NFkB block | Mdm2 MdmX conf | HIF-2a inh conf | HIF-1a counter
N#CC1=C(N)Oc2n[nH]c(-c3cccs3)c2C1C1CCCCC1 (stereo not drawn) | 2 | 40* | 3 | -4 | 20 | 18 | / | 22 | 4
O=C(O)CCC1(c2ccccc2)NC(=O)NC1=O (stereo not drawn) | -7 | 44* | 13 | -9 | 3 | -2 | / | 4 | -11
COc1cc(OC)cc(C(=O)N[C@H](C(=O)OCC(=O)N2CCN(S(=O)(=O)c3ccc(C)cc3)CC2)C(C)C)c1 | 4 | 2 | -18 | -13 | 20 | 5 | / | / | /
Cc1nn(-c2ccccc2)c(C)c1NS(=O)(=O)c1ccccc1 | 25 | 41* | -10 | 6 | 16 | 3 | / | 34 | 14
Cc1csc(C(C)N(C)C(=O)c2ccc(OC3CCN(Cc4ccccn4)CC3)cc2)n1 (stereo not drawn) | 5 | 8 | 24 | -8 | 13 | 23 | / | / | /
S=C1SCN(Cc2cccnc2)CN1Cc1cccnc1 | 32 | 7 | -5 | 0 | 67* | 17 | 98* | / | /
CCCCCCCCN1C(=O)[C@H](CC(=O)N2CCSCC2)C[C@@]2(C(=O)OC)CCCCC=C12 | / | 10 | / | / | / | / | / | / | /
COc1ccc(NC(=O)CN(C)C(=O)C2(c3ccccc3)CCCC2)cc1 | 40 | 51* | 37 | 5 | 45 | -108 | / | 32 | 15
C=CCOc1cccc(C(=O)/C=C2/C(=O)Nc3ccccc32)c1 | 52 | 59* | 74 | -52* | 85* | 86* | / | 59* | 105*
CC1(C)CC(=O)C2=C(C1)OC(N)=C(C#N)C2c1cc2c(cc1[N+](=O)[O-])OCO2 (stereo not drawn) | 12 | -1 | 4 | -24 | 18 | 11 | / | / | /
COc1ccc(Br)cc1/C=C/C(=O)c1ccc(NC(C)=O)cc1 | 82* | 85* | 97* | 17 | 106* | 42 | / | 64* | 106*
O=C(O)CCc1ccc(S(=O)(=O)Nc2cc(C(F)(F)F)ccc2N2CCCC2)cc1 | 3 | -5 | -19 | 15 | -8 | 0 | / | / | /
CCc1ccccc1N(C(=O)CNC(=O)c1ccco1)C(C(=O)NC1CCCC1)c1cccnc1 (stereo not drawn) | -1 | 14 | -8 | 1 | -6 | -3 | / | / | /
